Data reported in PubChem BioAssay (NCATS).
Inconclusive results are not listed. Activity calls are given as the source filed them. Calls come from the whole dose curve; as a rule, active = well fitted curve in the direction sought with a large enough effect; inconclusive = small, poorly fitted or top-dose-only effect, or another doubt; inactive = no such curve, though single readings can be large; an effect the other way counts as inactive or inconclusive.

Key:
[1] = target: Rap guanine nucleotide exchange factor 3 (Homo sapiens) (UniProt O95398); assay: Confirmatory qHTS for agonist of cAMP-regulated guanine nucleotide exchange factor 3 (EPAC1) (AID 1645881);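 note: EPAC1 catalysed release of BODIPY-GDP from Rap1B seen as fluorescence loss; 100% = effect of cAMP agonist control; nearly all actives have a fitted effect of over 75% in size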
[2] = target: Rap guanine nucleotide exchange factor 4 (Homo sapiens) (UniProt Q8WZA2); assay: Confirmatory qHTS for agonist of cAMP-regulated guanine nucleotide exchange factor 4 (EPAC2) (AID 1645884);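 note: nucleotide exchange releases bodipy-GDP from Rap1 and this lowers its fluorescence; % is set by controls: 0 for no effect and ±100 for the full control effect; nearly all actives have a fitted effect of over 65% in size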
[3] = target: Rap guanine nucleotide exchange factor 4 (Homo sapiens) (UniProt Q8WZA2); assay: Confirmatory qHTS for antagonist of cAMP-regulated guanine nucleotide exchange factor 4 (EPAC2) (AID 1645885); note: nearly all actives have a fitted effect of over 25% in size; note: potency is the fitted concentration of half-maximal effect; for activity change, negative = inhibition: % is set by controls: 0 for no effect and ±100 for the full control effect
[4] = target: Rap guanine nucleotide exchange factor 3 (Homo sapiens) (UniProt O95398); assay: Counterscreen qHTS for antagonist of cAMP-regulated guanine nucleotide exchange factor 3 (EPAC1) (AID 1645888);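 note: fluorescence loss as bound BODIPY-GDP is released from Rap1B; % of control where 0% means no effect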
Summary of the method: (§1)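 Measured: fluorescence of BODIPY-GDP bound to Rap1B, which falls as exchange proceeds. Conditions include 50 uM competing GDP, 5 and 30 min reads, and a later cAMP challenge for antagonist detection.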

[5] = target: Rap guanine nucleotide exchange factor 3 (Homo sapiens) (UniProt O95398); assay: Counterscreen qHTS for agonist of cAMP-regulated guanine nucleotide exchange factor 3 (EPAC1) (AID 1645889); note: % of control where 0% means no effect; nearly all actives have a fitted effect of over 40% in size
Summary of the method: as §1

Chain of Rap guanine nucleotide exchange factor 4 (Homo sapiens) (Q8WZA2 whole entry, looked up): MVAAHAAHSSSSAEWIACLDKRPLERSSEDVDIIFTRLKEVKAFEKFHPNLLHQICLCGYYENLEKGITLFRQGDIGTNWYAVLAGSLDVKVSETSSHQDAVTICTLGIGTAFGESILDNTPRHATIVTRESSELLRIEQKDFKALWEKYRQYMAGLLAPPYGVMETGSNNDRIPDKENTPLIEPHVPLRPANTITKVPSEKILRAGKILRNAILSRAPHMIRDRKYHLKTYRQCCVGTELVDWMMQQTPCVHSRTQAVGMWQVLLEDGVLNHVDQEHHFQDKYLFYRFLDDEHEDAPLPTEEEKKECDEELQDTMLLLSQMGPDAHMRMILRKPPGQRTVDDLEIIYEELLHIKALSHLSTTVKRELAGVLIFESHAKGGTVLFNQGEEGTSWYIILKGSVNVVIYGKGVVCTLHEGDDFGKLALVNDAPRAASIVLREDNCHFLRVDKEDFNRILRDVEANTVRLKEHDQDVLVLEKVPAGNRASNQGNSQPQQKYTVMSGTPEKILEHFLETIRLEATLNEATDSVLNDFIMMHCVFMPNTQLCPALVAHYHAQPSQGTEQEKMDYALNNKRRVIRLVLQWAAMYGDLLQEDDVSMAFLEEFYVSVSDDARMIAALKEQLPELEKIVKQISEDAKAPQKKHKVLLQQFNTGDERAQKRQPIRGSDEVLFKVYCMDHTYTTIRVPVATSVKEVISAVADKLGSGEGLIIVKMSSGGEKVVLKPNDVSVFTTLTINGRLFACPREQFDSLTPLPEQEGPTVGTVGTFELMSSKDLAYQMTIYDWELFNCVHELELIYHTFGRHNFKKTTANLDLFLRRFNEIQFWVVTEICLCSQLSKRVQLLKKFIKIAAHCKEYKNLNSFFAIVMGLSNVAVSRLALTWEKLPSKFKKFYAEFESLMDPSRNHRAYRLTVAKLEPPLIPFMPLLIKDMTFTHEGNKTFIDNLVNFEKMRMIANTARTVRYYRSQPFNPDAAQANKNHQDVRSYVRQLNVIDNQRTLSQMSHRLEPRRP
Chain of Rap guanine nucleotide exchange factor 3 (Homo sapiens) (O95398 whole entry, looked up): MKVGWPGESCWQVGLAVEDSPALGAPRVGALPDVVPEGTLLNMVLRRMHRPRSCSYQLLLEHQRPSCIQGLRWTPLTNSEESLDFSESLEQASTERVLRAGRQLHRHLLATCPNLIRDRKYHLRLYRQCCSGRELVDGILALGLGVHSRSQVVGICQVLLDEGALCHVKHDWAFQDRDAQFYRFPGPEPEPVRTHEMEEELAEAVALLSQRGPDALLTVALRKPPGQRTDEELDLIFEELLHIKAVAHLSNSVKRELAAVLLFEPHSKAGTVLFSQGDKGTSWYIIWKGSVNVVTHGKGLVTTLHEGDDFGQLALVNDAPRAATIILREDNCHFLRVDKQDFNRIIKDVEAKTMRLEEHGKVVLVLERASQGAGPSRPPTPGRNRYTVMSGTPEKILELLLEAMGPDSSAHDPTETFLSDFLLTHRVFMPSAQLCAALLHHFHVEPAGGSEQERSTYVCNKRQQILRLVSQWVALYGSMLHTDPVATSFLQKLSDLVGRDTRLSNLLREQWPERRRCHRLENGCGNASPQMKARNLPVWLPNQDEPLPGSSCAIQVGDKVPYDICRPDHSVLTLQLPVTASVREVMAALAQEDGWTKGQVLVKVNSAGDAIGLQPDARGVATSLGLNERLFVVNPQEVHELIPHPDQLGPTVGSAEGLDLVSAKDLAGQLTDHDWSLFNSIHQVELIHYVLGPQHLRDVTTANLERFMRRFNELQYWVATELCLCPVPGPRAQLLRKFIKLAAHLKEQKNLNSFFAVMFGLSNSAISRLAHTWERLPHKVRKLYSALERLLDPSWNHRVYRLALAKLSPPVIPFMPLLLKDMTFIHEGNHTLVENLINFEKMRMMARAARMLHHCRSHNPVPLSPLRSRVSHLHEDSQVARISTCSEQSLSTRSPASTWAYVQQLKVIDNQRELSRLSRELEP

Cc1cc(SCC(=O)N/N=C/c2ccc(O)c(O)c2)nc2ccccc12
inactive: Potency [1] | activation [2] 5.52% [at 17.1 µM, percent relative to cAMP agonist control] | Potency [3] | activity change, negative = inhibition [4] -2.02% [at 30.8 µM]

O=C1N(Cc2ccccc2)c2ccccc2C1(O)c1c[nH]c2ccccc12 (stereo not drawn)
inactive: Potency [1] | Potency [2] | Potency [3] | Potency [4]

Cc1ccc(C(C[N+](=O)[O-])c2c(-c3ccccc3O)[nH][nH]c2=O)cc1 (stereo not drawn)
active: Potency [3] 3.38 µM
inactive: Potency [1] | activation [2] 3.05% [at 17.1 µM, percent relative to cAMP agonist control] | activity change, negative = inhibition [4] -0.345% [at 30.8 µM]

COc1ccccc1Nc1cc2cc(Br)ccc2c(=O)[nH]1
inactive: Potency [1] | Potency [2] | Potency [3] | Potency [4]

CN(CCOc1ccc(Br)cc1)C(=O)CNC(=O)c1ccc2ccccc2c1
inactive: Potency [1] | activation [2] 0.226% [at 17.1 µM, percent relative to cAMP agonist control] | Potency [3] | activity change, negative = inhibition [4] -17.3% [at 30.8 µM]

Cc1ccc(SC/C(O)=C(\C#N)c2nc3ccccc3s2)cc1
inactive: Potency [1] | Potency [2] | Potency [3] | Potency [4]

Cc1ccc(-c2nn(-c3ccccc3)cc2C=C2SC(=S)N(CCS(=O)(=O)O)C2=O)cc1
inactive: Potency [1] | activation [2] 6.87% [at 17.1 µM, percent relative to cAMP agonist control] | Potency [3] | activity change, negative = inhibition [4] -16.5% [at 30.8 µM]

O=c1c2ccccc2nc(N/N=C/c2c(O)ccc3ccccc23)n1O
inactive: Potency [1] | Potency [2] | Potency [3] | Potency [4]

CC(C)Nc1nc(NC(C)C)nc(OCCOC(=O)c2ccccc2)n1
inactive: Potency [1] | Potency [2] | Potency [3] | Potency [4]

COc1ccc(OC)c(-n2c(SC)nnc2-c2c[nH]c3ccccc23)c1
inactive: Potency [1] | Potency [2] | Potency [3] | Potency [4]

CC1=C(C(=O)Nc2ccccc2)C(c2ccc[nH]2)n2ncnc2N1 (stereo not drawn)
inactive: Potency [1] | Potency [2] | Potency [3] | Potency [4]

CC(C)(C)C(C(=O)n1cccc1C#N)c1ccccc1 (stereo not drawn)
inactive: Potency [1] | activation [2] 5.44% [at 17.1 µM, percent relative to cAMP agonist control] | Potency [3] | activity change, negative = inhibition [4] 3.86% [at 30.8 µM]

Cc1cccc(Nc2nnc(-c3ccc(N4CCOCC4)c([N+](=O)[O-])c3)c3ccccc23)c1
inactive: Potency [1] | Potency [2] | Potency [3] | Potency [4]

COc1cccc(/C=C2\SC(=S)NC2=O)c1OS(=O)(=O)c1ccc(NC(C)=O)cc1
inactive: Potency [1] | activation [2] 5.66% [at 17.1 µM, percent relative to cAMP agonist control] | Potency [3] | activity change, negative = inhibition [4] -18.9% [at 30.8 µM]

O=S(=O)(Nc1ccc(Cl)cc1NS(=O)(=O)c1ccccc1)c1ccccc1
inactive: Potency [1] | activation [2] 1.88% [at 17.1 µM, percent relative to cAMP agonist control] | Potency [3] | activity change, negative = inhibition [4] -27.8% [at 30.8 µM]

Cc1ccn2c(=O)nc(SCC(=O)Nc3ccc4c(c3)OCO4)nc2c1
inactive: Potency [1] | Potency [2] | Potency [3] | Potency [4]

Cc1ccc(O)c(-c2n[nH]c3c2C(c2ccc(F)cc2)N(Cc2ccco2)C3=O)c1 (stereo not drawn)
inactive: Potency [1] | Potency [2] | Potency [3] | Potency [4]

Cc1cccc(Nc2nnc(SC/C(O)=C(\C#N)c3nc4ccccc4[nH]3)s2)c1
inactive: Potency [1] | Potency [2] | Potency [3] | Potency [4]

COc1ccc(OC)c(C(=O)c2coc3cc(Br)c(O)c(Br)c23)c1
inactive: Potency [1] | Potency [2] | Potency [3] | Potency [4]

COc1ccc(Cn2c(-c3ccc(C)cc3)nc3c(c(=O)c4ccccc4n3C)c2=O)cc1
inactive: Potency [1] | activation [2] -1.59% [at 17.1 µM, percent relative to cAMP agonist control] | Potency [3] | activity change, negative = inhibition [4] -16.2% [at 30.8 µM]

CC1CC(C)CN(C(=O)c2ccc3c(c2)N(Cc2ccccc2)CCS3)C1 (stereo not drawn)
inactive: Potency [1] | activation [2] 14.1% [at 17.1 µM, percent relative to cAMP agonist control] | Potency [3] | activity change, negative = inhibition [4] 1.99% [at 30.8 µM]

O=C(Nc1sc2c(c1C(=O)O)CCCC2)c1ccc(Cl)cc1
inactive: Potency [1] | activation [2] 1.39% [at 17.1 µM, percent relative to cAMP agonist control] | Potency [3] | activity change, negative = inhibition [4] -8.59% [at 30.8 µM]

O=C(O)C(Cc1ccccc1)N1C(=O)/C(=C/c2cccs2)SC1=S (stereo not drawn)
active: Potency [3] 75.7 µM
inactive: Potency [1] | Potency [2] | Potency [4] | Potency [5]

CCN(C(=O)Cn1c(=O)oc2cc(Cl)ccc21)c1cccc(C(F)(F)F)c1
inactive: Potency [1] | Potency [2] | Potency [3] | Potency [4] | Potency [5]

O=C(NCc1cccc(Cl)c1)c1ccc(S(=O)(=O)Nc2cccc(C(F)(F)F)c2)cc1
inactive: Potency [1] | Potency [2] | Potency [3] | Potency [4] | Potency [5]
